Results filed as inconclusive are left out. Active and inactive are the calls of the source. Unless noted, calls come from the whole dose curve; as a rule, active = well fitted curve in the direction sought with a large enough effect in the repeat runs; inconclusive = weak or mixed curves; inactive = flat fitted curve, though single readings scatter.
Tests used:
[1] = qHTS assay to test for compound auto fluorescence at 535 nm (green) in HEK293 cells (AID 720680)
[2] = qHTS assay to test for compound auto fluorescence at 460 nm (blue) in HEK293 cell free culture (AID 720681)
Summary of the method: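 Compounds were added to cell-free DMEM with 10% FBS and fluorescence read directly. The blue channel used 405 nm excitation and 460 nm emission, with triamterene as the reference fluorophore.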

[3] = qHTS assay to test for compound auto fluorescence at 535 nm (green) in HEK293 cell free culture (AID 720682)
Summary of the method: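 Using fluorescein as calibrant, autofluorescence was quantified at 485/535 nm in cell-free DMEM containing 10% FBS after pintool addition of compound or vehicle.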

[4] = qHTS assay to test for compound auto fluorescence at 590 nm (red) in HEK293 cell free culture (AID 720683)
Summary of the method: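 Cell-free wells of DMEM with 10% FBS received compound, and intrinsic fluorescence was read at excitation/emission 540/590 nm. Values expressed as equivalence to Rose Bengal sodium.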

[5] = qHTS assay to test for compound auto fluorescence at 590 nm (red) in HepG2 cell free culture (AID 720684)
Summary of the method: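 Compound was pinned into wells holding MEM with 10% FBS and no cells, and red fluorescence was read at Ex/Em 540/590 nm. Signal is expressed as auto fluorescence equivalency relative to Rose Bengal sodium.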

[6] = qHTS assay to test for compound auto fluorescence at 460 nm (blue) in HepG2 cell free culture (AID 720685)
Summary of the method: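 Compound (23 nL) or DMSO pinned into cell-free MEM with 10% FBS; blue fluorescence read at 405/460 nm excitation/emission, expressed as auto-fluorescence equivalency to triamterene.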

[7] = qHTS assay to test for compound auto fluorescence at 535 nm (green) in HepG2 cell free culture (AID 720686)
[8] = qHTS assay to test for compound auto fluorescence at 460 nm (blue) in HepG2 cells (AID 720687)
Summary of the method: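 HepG2 cells in MEM with 10% FBS, attached overnight at 37 C, were exposed to compound or DMSO for 1 hr at 37 C, 5% CO2. Blue fluorescence was read at 405/460 nm, with triamterene as reference fluorophore.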

[9] = molecular target: Glucocorticoid receptor (Homo sapiens) (UniProt P04150); assay: qHTS assay to identify small molecule agonists of the glucocorticoid receptor (GR) signaling pathway (AID 720691; active = well fitted activation curve with a large enough effect in the signal ratio in the repeat runs, not every such curve was filed as active; the % refers to the signal ratio)
Chain of Glucocorticoid receptor (Homo sapiens) (P04150 whole entry, looked up): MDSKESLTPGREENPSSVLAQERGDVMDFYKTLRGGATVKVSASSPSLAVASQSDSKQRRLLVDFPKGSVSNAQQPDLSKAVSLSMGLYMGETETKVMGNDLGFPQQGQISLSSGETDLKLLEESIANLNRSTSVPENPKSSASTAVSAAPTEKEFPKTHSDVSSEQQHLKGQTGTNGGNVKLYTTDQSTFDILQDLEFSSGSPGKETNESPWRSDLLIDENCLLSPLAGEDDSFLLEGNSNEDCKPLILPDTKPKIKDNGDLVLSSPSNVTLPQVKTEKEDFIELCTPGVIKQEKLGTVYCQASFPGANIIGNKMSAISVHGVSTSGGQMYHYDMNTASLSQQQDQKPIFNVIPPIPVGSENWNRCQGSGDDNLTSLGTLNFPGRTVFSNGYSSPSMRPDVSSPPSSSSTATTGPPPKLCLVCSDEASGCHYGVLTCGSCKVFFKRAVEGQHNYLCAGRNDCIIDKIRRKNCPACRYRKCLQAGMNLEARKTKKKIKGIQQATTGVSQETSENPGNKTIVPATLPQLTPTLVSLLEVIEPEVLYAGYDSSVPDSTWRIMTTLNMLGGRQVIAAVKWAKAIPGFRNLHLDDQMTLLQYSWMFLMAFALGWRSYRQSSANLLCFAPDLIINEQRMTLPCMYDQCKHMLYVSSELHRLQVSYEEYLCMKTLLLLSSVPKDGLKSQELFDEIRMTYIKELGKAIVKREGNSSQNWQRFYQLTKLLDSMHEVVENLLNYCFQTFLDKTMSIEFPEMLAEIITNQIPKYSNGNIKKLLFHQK
Summary of the method: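 Beta-lactamase reporter activity, read as fluorescence intensity, was measured in GR-bla HeLa cells exposed to compounds for 18 h at 37 C and then loaded with LiveBLAzer B/G FRET substrate for 2 h at room temperature.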
% is set by controls: 0 for no effect and ±100 for the full control effect.

Cc1ccc2c(ccc3ccccc32)c1
inactive: outcome [1] | Potency [2] | outcome [3] | outcome [4] | outcome [5] | Potency [6] | outcome [7] | Potency [8]

CC(C)NCC(O)c1cc(O)cc(O)c1 (stereo not drawn)
inactive: outcome [1] | Potency [2] | outcome [3] | outcome [4] | outcome [5] | Potency [6] | outcome [7] | Potency [8]

CC(C(=O)O)c1ccc(C(=O)c2ccccc2)s1 (stereo not drawn)
inactive: fluorescence, % of fluorescein [1] 0.0614% [at 18.6 µM] | fluorescence, % of fluorescent control [2] -0.0527% [at 18.6 µM] | activity change [3] -0.0099% [at 18.6 µM] | fluorescence, % of fluorescent control [4] -0.0875% [at 18.6 µM] | fluorescence, % of Rose Bengal [5] 0.261% [at 18.6 µM] | fluorescence, % of fluorescent control [6] -0.006% [at 18.6 µM] | fluorescence, % of fluorescein control [7] 0.146% [at 18.6 µM] | fluorescence, % of fluorescent control [8] 0.0098% [at 18.6 µM]

C=CC(=O)OCCOC(=O)CCC(=O)O
inactive: outcome [1] | Potency [2] | outcome [3] | outcome [4] | outcome [5] | Potency [6] | outcome [7] | Potency [8]

CCCC[C@H]1CN(CC2CCOCC2)C(=O)OC12CCN(C1(C)CCN(C(=O)c3c(C)ncnc3C)CC1)CC2
inactive: outcome [1] | Potency [2] | outcome [3] | outcome [4] | outcome [5] | Potency [6] | outcome [7] | Potency [8]

N#CCCNCCC#N
inactive: outcome [1] | Potency [2] | outcome [3] | outcome [4] | outcome [5] | Potency [6] | outcome [7] | Potency [8]

NC(N)=N/N=C/c1c(Cl)cccc1Cl
inactive: outcome [1] | Potency [2] | outcome [3] | outcome [4] | outcome [5] | Potency [6] | outcome [7]

Cn1c(NCCN(CCO)CCCc2ccc([N+](=O)[O-])cc2)cc(=O)n(C)c1=O
inactive: outcome [1] | Potency [2] | outcome [3] | outcome [4] | outcome [5] | Potency [6] | outcome [7] | Potency [8]

COc1ccc(C(C)=O)cc1
inactive: outcome [1] | Potency [2] | outcome [3] | outcome [4] | outcome [5] | Potency [6] | outcome [7]

FC(F)(F)C(F)(F)C(F)(F)C(F)(F)C(F)(F)C(F)(F)CCI
inactive: outcome [1] | Potency [2] | outcome [3] | outcome [4] | outcome [5] | Potency [6] | outcome [7] | Potency [8]

O=C(O)COC(=O)Cc1ccccc1Nc1c(Cl)cccc1Cl
inactive: fluorescence, % of fluorescein [1] 0.0784% [at 18.6 µM] | fluorescence, % of fluorescent control [2] 0.0686% [at 18.6 µM] | activity change [3] 0.0139% [at 18.6 µM] | fluorescence, % of fluorescent control [4] -0.172% [at 18.6 µM] | fluorescence, % of Rose Bengal [5] -0.0238% [at 18.6 µM] | fluorescence, % of fluorescent control [6] 0.0872% [at 18.6 µM] | fluorescence, % of fluorescein control [7] 0.0255% [at 18.6 µM] | fluorescence, % of fluorescent control [8] 0.0219% [at 18.6 µM]

CC1(C)CCC(C)(C)c2cc(NC(=O)c3ccc(C(=O)O)cc3)ccc21
inactive: outcome [1] | Potency [2] | outcome [3] | outcome [4] | outcome [5] | Potency [6] | outcome [7] | Potency [8] | Potency [9]

COCCCCCCCCOCCC[Si](C)(O[Si](C)(C)C)O[Si](C)(C)C
inactive: outcome [1] | Potency [2] | outcome [3] | outcome [4] | outcome [5] | Potency [6] | outcome [7] | Potency [8]

CCCCCOC(=O)c1ccc(O)cc1
inactive: outcome [1] | Potency [2] | outcome [3] | outcome [4] | outcome [5] | Potency [6] | outcome [7] | Potency [8] | Potency [9]

CCCCCCCCCCCCC(=O)O
inactive: outcome [1] | Potency [2] | outcome [3] | outcome [4] | outcome [5] | Potency [6] | outcome [7] | Potency [8] | Potency [9]

Cn1sccc1=O
inactive: outcome [1] | Potency [2] | outcome [3] | outcome [4] | outcome [5] | Potency [6] | outcome [7] | Potency [8] | Potency [9]

C#CCOC(=O)[C@@H](C)Oc1ccc(Oc2ncc(Cl)cc2F)cc1
inactive: outcome [1] | Potency [2] | outcome [3] | outcome [4] | outcome [5] | Potency [6] | outcome [7] | Potency [8] | Potency [9]

CN1CCC(=C2c3ccccc3C=Cc3ccccc32)CC1
inactive: outcome [1] | Potency [2] | outcome [3] | outcome [4] | outcome [5] | Potency [6] | outcome [7] | Potency [8] | Potency [9]

CN(c1nccc(=O)[nH]1)C1CCN(c2nc3ccccc3n2Cc2ccc(F)cc2)CC1
inactive: outcome [1] | Potency [2] | outcome [3] | outcome [4] | outcome [5] | Potency [6] | outcome [7] | Potency [8]

COc1ccc([C@@H]2Sc3ccccc3N(CCN(C)C)C(=O)[C@@H]2OC(C)=O)cc1
inactive: outcome [1] | Potency [2] | outcome [3] | outcome [4] | outcome [5] | Potency [6] | outcome [7] | Potency [8] | Potency [9]

OCC1CC2CC1C1CCC(CO)C21 (stereo not drawn)
inactive: outcome [1] | Potency [2] | outcome [3] | outcome [4] | outcome [5] | Potency [6] | outcome [7] | Potency [8]

CC(C)NCC(O)COc1ccc(CC(N)=O)cc1 (stereo not drawn)
inactive: outcome [1] | Potency [2] | outcome [3] | outcome [4] | outcome [5] | Potency [6] | outcome [7] | Potency [8]

CCCCOC(=O)/C=C\C(=O)OCCCC
inactive: outcome [1] | Potency [2] | outcome [3] | outcome [4] | outcome [5] | Potency [6] | outcome [7] | Potency [8] | Potency [9]

O=C(CC(=O)c1ccccc1)c1ccccc1
inactive: outcome [1] | Potency [2] | outcome [3] | outcome [4] | outcome [5] | Potency [6] | outcome [7] | Potency [8] | Potency [9]

CCCCCCCCC(CO)CCCCCC (stereo not drawn)
inactive: outcome [1] | Potency [2] | outcome [3] | outcome [4] | outcome [5] | Potency [6] | outcome [7] | Potency [8] | Potency [9]
